In the library only some 6.1% were active in any assay of this set; here they are far more common.
D1 PAM: human D1 dopamine receptor positive modulation. P21728. HEK293 TREx D1 cells, calcium flux, dopamine EC20 potentiation. potentiation, % at 10 µM. 360,000 tested, 0.036% active. AID 504651; in the data active = potentiation above about 30%; note: 0% is about no effect
D3 ag: activates the human D3 dopamine receptor; max activation, %; D3R DiscoveRx beta-arrestin cells, luminescence, 90 min; P35462; 410,000 tested, 0.58% active; in the data active = max activation above about 30%; note: 0% is about no effect
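Agonist-mode cell screen: cells plated at 1500/well and incubated overnight at 37 °C, then exposed to library compounds for 90 min at 37 °C. Detection reagent was added for 30–60 min at room temperature, and luminescence was read.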
D3 antag: antagonists of human D3 dopamine receptor | 360,000 tested, 2.5% active | max response, negative = inhibition, % | P35462 | D3R cells, DiscoveRx beta-arrestin luminescence, antagonist mode; hits give low values; in the data active = max response below about -50%; inconclusive = no clear call, values can overlap the other calls; note: % is set by controls: 0 for no effect and ±100 for the full control effect
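Cells expressing the human receptor were seeded at 1500 cells/well, incubated overnight at 37 degrees C in 5% CO2, then exposed to library compounds with dopamine controls for 90 minutes at 37 degrees C before luminescent detection.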
ERG Ets-DNA blk: ERG Ets/DNA interaction inhibition; 370,000 tested, 0.028% active; Potency, µM (top dose mostly 76.9 µM), without a hit: at the top dose FP activity, negative = inhibition, hits mostly inhibitors; AID 624246; fluorescence polarization, His-ERG Ets domain / labelled DNA; active = well fitted inhibition curve with a large enough effect in the polarisation, with a control signal flat; inconclusive = small, poorly fitted or top-dose-only effect, or effect the other way, or a change in a side signal; inactive = no such curve, though single readings can be large or run the other way; the % refers to the polarisation;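 note: polarization taken with two DNA probes labelled with fluorescein and Texas red; potency is the fitted concentration of half-maximal effect; % of control where 0% means no effect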
Target sequence (P11308 whole entry, looked up, the tested form may be a part): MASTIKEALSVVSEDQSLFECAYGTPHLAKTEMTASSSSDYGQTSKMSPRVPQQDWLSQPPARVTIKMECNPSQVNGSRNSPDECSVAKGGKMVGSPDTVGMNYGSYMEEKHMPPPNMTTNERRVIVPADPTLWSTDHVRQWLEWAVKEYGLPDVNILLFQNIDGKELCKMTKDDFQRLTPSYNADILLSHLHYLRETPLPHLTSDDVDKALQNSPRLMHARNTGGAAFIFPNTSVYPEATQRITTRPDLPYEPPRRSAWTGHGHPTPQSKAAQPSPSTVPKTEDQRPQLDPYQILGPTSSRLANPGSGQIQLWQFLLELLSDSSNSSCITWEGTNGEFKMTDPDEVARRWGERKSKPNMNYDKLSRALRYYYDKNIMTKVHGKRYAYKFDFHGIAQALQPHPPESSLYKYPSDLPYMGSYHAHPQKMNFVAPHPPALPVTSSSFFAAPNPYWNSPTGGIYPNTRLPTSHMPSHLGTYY
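His-tagged ERG Ets domain (1 uM in the protein solution; 300mM KCl, 50mM Tris-HCl, 1mM EDTA, 1mM DTT, pH 7.5) received compound, then a probe mix of 5 nM fluorescein-DNA and 100nM Texas-615-DNA. Fluorescence polarization was read for both dyes.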
D1 ag: agonists of human D1 dopamine receptor; 360,000 tested, 1% active; HEK293 T-REx D1 cells, calcium flux, agonist mode; P21728; activation, % at 2 µM; AID 504660; in the data active = activation above about 30%; note: 0% is about no effect
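Inducible HEK293 T-REx D1 cells, force-coupled to calcium signalling, were plated at 4000 cells/well with tetracycline and held overnight at 30 C. After no-wash calcium dye loading, compound-evoked calcium rise over 180 s flagged agonists.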
D1 antag: human D1 dopamine receptor antagonism. HEK293 TREx D1 cells, calcium flux, dopamine EC80; hits give low values. activity change, negative = inhibition, % at 10 µM. 360,000 tested, 3.2% active; in the data active = activity change below about -30%; note: % is set by controls: 0 for no effect and ±100 for the full control effect
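Tetracycline-induced HEK293 T-REx cells with force-coupled D1 receptor were loaded with a no-wash calcium dye. Compound was added after a 10 s baseline and read kinetically for 180 s; EC80 dopamine was then added and calcium flux followed another 180 s.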
An asterisk follows results filed as active; ? = inconclusive; . = not tested or not shown.

SMILES	D1 PAM	D3 ag	D3 antag	ERG Ets-DNA blk	D1 ag	D1 antag
Fc1ccccc1C(NCCc1ccc(Cl)cc1)c1nnc(-c2ccccc2)o1 (stereo unspecified)	0	-9	.	2%	13	-9
CC(C)CNC(=O)COc1ncnc2ccccc12	-2	-5	-10	-3%	1	.
CCC(=O)c1c[nH]c(C(=O)N2CCOCC2)c1	-7	8	-14	4%	0	-37*
COc1ccc(CC(=O)Nc2ccc3nc(N4CCCCC4)cc(C)c3c2)cc1	-1	-3	.	3%	1	-6
COc1ccc(CC2(CO)CCN(Cc3cnn(-c4ccccc4OC)c3)CC2)cc1	-6	-19	-89*	3%	5	-1
CCOc1ccc(OC(=O)c2c(-c3ccccc3Cl)noc2C)cc1	1	7	.	-15%	6	7
CCCCC(=O)NNC(=S)NC(=O)c1ccc(C)cc1	1	21	8	-7%	60*	-17
CC1=NN(c2nc(C)cc(C)n2)C(=O)C1CCC(C)C (stereo unspecified)	-7	-3	-60*	-3%	1	-12
Cc1c(NC(=O)C(C)OC(=O)COc2ccccc2)c(=O)n(-c2ccccc2)n1C (stereo unspecified)	0	2	5	7%	2	0
O=C(CSc1nn(-c2ccccc2)c(=S)s1)NC1CCS(=O)(=O)C1 (stereo unspecified)	-2	0	-2	-4%	0	-2
CSc1nc(NC(C)(C)C)nc(Oc2ccc(=O)[nH]n2)n1	-3	-5	?	8%	1	5
O=c1[nH]c2ccccc2nc1N1CCOCC1	-1	-4	8	-8%	2	11
CS(=O)(=O)N(CC(=O)N1CCCC1)c1ccc(Cl)cc1Cl	-6	0	-5	-2%	3	-11
CCO[C@@H]1OC(C(=O)O)=C[C@H](C2CCCCC2)[C@H]1CCCO	-1	35*	16	-2%	-4	5
O=[N+]([O-])c1c(NCCCO)cc(SCc2ccco2)c2nonc12	-9	-7	-63*	14%	2	1
CC12CCC(C(=O)N(CCCCN3CCN(Cc4ccccc4)CC3)C1=O)C2(C)C (stereo unspecified)	-9	-11	-74*	4%	1	2
c1cncc(-c2nnc(SCc3nc4ccccc4[nH]3)o2)c1	-6	0	31	11%	2	-4
CCOc1ccc(Cn2c(CNS(=O)(=O)c3cccc(Cl)c3)nc3cccnc32)cc1	-5	9	.	-2%	1	-80*
COc1ccc(C(=O)/C(C#N)=N/Nc2ccc([N+](=O)[O-])cc2)cc1	-4	-11	?	-8%	26	-39*
COC(=O)c1sc(=S)n(-c2cccc(Cl)c2)c1N	-3	4	-14	2%	-1	-34*
O=C(NCCCN1CCN(c2ccccc2)CC1)C1CCCN(c2ncnc3c2nc2n3CCCCC2)C1 (stereo unspecified)	-19	16	-67*	-3%	1	-30*
O=C(NCCc1ccccc1)C1(c2ccccc2)CCCC1	-11	-4	-2	8%	2	3
O=C(NCCCN1CCN(c2ccc(F)cc2)CC1)NC12CC3CC(CC(C3)C1)C2	-8	-1	-82*	9%	14	1
O=c1c2ccccc2nnn1COc1ccc(F)cc1Cl	-4	-5	0	4%	1	-3
Cc1ccc(C(=O)N/N=C\c2cc3c(cc2Br)OCO3)s1	-4	-35	-66*	-5%	2	-2
SMILES	D1 PAM	D3 ag	D3 antag	ERG Ets-DNA blk	D1 ag	D1 antag
Fc1cccc(Cc2noc(CN3CCCN(C4Cc5ccccc5C4)CC3)n2)c1	2	-12	?	31%	1	1
CN1CCN(C(=O)/C(=C/c2ccc(F)cc2)NC(=O)c2ccccc2)CC1	.	-2	1	-5%	6	11
c1ccc(CN2CCN(C3CCCSc4ccccc43)CC2)cc1 (stereo unspecified)	.	-48	-85*	-16%	.	.
CCS(=O)(=O)c1ccc(-c2csc(-c3ccccc3Cl)n2)c(Cl)c1Cl	-6	6	49	-13%	1	-3
CCc1ccc2c(c1)C1(NN=C(c3ccc(C)cc3)S1)C(=O)N2 (stereo unspecified)	0	-2	-94*	-10%	-3	-11
Cc1ccc(C(c2nnnn2C2CCCCC2)N2CCc3ccccc32)cc1 (stereo unspecified)	-8	8	4	-6%	3	-34*
COc1ccccc1N1CCN(/N=C/c2ccccc2C(=O)O)CC1	-5	-1	2	-1%	0	-50*
COC(=O)c1ccc2nc(-c3ccc(F)cc3)c(CC3CCCCC3)n2c1	.	-1	8	.	.	.
COc1ccccc1CNc1nc(-c2cc(C)n(C)c2C)cs1	1	-11	0	-12%	4	-46*
OC1(Cc2cc(-c3ccccc3)no2)CCN(CCCc2ccccc2)CC1	3	-8	-75*	-6%	18	1
OCCN1CCN(C2Cc3cc(Cl)ccc3Sc3ccc(Cl)cc32)CC1 (stereo not drawn) (tested in a mixture with another compound)	-28	6	-72*	-1%	12	-86*
Cc1ccc(C(=O)NCCN2CCOCC2)cc1Cl	-1	-38	?	.	0	19
CCN(CC)C(=O)c1nc[nH]c1C(=O)N1CCN(c2ccccc2)CC1	-2	8	16	10%	-1	-7
O=[N+]([O-])c1cc2c(cc1CN1CCN(c3ccccc3F)CC1)OCO2	-5	-26	-52*	5%	6	-13
COc1cc2c(cc1OC)-c1n[nH]c(=S)n1C(C)(C)C2	-12	0	0	-3%	0	-59*
N#C/C(=C\c1coc2ccccc2c1=O)C(N)=S	6	-4	-16	44%	3	11
CCN(CCn1cccn1)C(=O)CC1C(=O)NCCN1Cc1ccc(OC)c(OC)c1 (stereo unspecified)	-2	0	11	4%	2	-16
NC(=O)c1c(NC(=O)CCCn2cnc([N+](=O)[O-])n2)sc2c1CCCC2	-2	15	11	8%	0	-6
CC(=O)Oc1ccc(/C=C2/SC(=S)N(Cc3ccccc3)C2=O)cc1	-4	-10	-16	65%	5	1
O=C(CCl)NCCNC(=O)c1cc(OCC(F)(F)F)ccc1OCC(F)(F)F	-7	5	10	-4%	0	7
CC(C)OC(=O)NCCOC(=O)Nc1cccc(Cl)c1	-9	-3	?	0%	22	-31*
COCCNC(=O)C1CCCN(C(=O)Cc2cccc3ccccc23)CC1 (stereo unspecified)	.	-11	-102*	.	.	.
COc1ccc(NC(=O)Cn2nc(Cc3cccnc3)c3ccccc3c2=O)cc1OC	-3	-3	-7	3%	-3	-3
